# Reference: PubChem BioAssay (NCATS)
# “And” between values parts separate entries of the source, which are not always exact repeats. Equal values may be shown once. Records with an inconclusive call do not appear. A call without a number means that no potency is given here. Where a structure was tested more than once in an assay, its records may differ in their call. The source made the active and inactive calls. Unless noted, calls follow the shape of the dose curve; as a rule, active = well fitted curve in the direction sought with a large enough effect; inconclusive = small, poorly fitted or top-dose-only effect, or another doubt; inactive = no such curve, though single readings can be large; an effect the other way counts as inactive or inconclusive.
# Assays:
# [1] = Primary qHTS for inhibitors of nuclear receptor binding SET domain protein 2 (NSD2) in an isogenic RCH-ACV NSD2 p.E1099K mutant (9B) (AID 1645876); also: nearly all actives have a fitted effect of over 70% in size; also: potency is read from the fitted curve at half-maximal effect
# [2] = Primary qHTS for inhibitors of nuclear receptor binding SET domain protein 2 (NSD2) in an RCH-ACV wild type WT cells (2C) (AID 1645877); also: nearly all actives have a fitted effect of over 70% in size; also: potency is read from the fitted curve at half-maximal effect
# [3] = NCATS anti-infectives library activity on the primary C. elegans qHTS viability assay (AID 1745855; calls by dose curve); conditions: C. elegans worm area imaging, day 7; at 41.8 µM (top of the series)
# In short: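 Viability is taken from GFP fluorescence of PE254-GFP-FLuc C. elegans imaged by laser cytometry over 7 days. Ten L1 worms per well grow at 21 °C on TOP10 E. coli capsules with titrated compound; levamisole marks toxicity.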
# [4] = molecular target: Phospholipid hydroperoxide glutathione peroxidase GPX4 (Homo sapiens) (UniProt P36969); assay: Primary qHTS Assay for Inhibitors of Recombinant Selenoprotein Glutathione Peroxidase 4 (GPX4) (AID 1845192); also: nearly all actives have a fitted effect of over 65% in size
# Sequence of Phospholipid hydroperoxide glutathione peroxidase GPX4 (Homo sapiens) (P36969 whole entry, looked up): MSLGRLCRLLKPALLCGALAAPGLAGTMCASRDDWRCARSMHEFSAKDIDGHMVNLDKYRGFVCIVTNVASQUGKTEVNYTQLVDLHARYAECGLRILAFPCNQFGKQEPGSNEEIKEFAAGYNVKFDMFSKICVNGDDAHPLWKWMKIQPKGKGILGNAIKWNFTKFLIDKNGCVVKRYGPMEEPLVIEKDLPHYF
# In short: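 GR-coupled assay: recombinant GPX4 preincubated 30 min with compound at room temperature; final 200 nM GPX4, 1 mM GSH, 0.5 mM cumene hydroperoxide, 0.5 mM NADPH, 100 nM GR, 0.01% BSA, pH 7.5 Tris. NADPH fluorescence (340/450 nm) read at 0 and 15 min.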
# [5] = molecular target: Glutathione peroxidase 1 (Homo sapiens) (UniProt P07203); assay: Primary qHTS Assay for Inhibitors of Recombinant Selenoprotein Glutathione Peroxidase 1 (GPX1) (AID 1845191); also: nearly all actives have a fitted effect of over 65% in size; also: potency is read from the fitted curve at half-maximal effect
# Sequence of Glutathione peroxidase 1 (Homo sapiens) (P07203 whole entry, looked up): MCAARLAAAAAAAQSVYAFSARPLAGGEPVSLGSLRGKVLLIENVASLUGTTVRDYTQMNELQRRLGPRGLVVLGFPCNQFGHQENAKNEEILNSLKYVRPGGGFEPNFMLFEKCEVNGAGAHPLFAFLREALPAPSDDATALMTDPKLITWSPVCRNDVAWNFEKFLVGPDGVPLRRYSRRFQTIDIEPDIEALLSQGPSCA
# In short: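 GR-coupled assay: compounds preincubated 30 min at room temperature with GPX1, then reaction started with CHP; final 10 nM GPX1, 1 mM GSH, 0.5 mM CHP, 0.5 mM NADPH, 100 nM GR, 0.01% BSA, pH 7.5 Tris buffer. NADPH fluorescence (340/450 nm) read at 0 and 15 min.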
# [6] = molecular target: Catechol O-methyltransferase (Homo sapiens) (UniProt P21964); assay: Confirmatory Screen for Target Class Profiling of Small Molecule Inhibitors of Methyltransferases (AID 1745852; calls by dose curve; also: potency is read from the fitted curve at half-maximal effect); conditions: MTase-Glo luminescence, SAH detection, recombinant enzyme; measured here: COMT max response; stronger effect = lower value
# Sequence of Catechol O-methyltransferase (Homo sapiens) (P21964 whole entry, looked up): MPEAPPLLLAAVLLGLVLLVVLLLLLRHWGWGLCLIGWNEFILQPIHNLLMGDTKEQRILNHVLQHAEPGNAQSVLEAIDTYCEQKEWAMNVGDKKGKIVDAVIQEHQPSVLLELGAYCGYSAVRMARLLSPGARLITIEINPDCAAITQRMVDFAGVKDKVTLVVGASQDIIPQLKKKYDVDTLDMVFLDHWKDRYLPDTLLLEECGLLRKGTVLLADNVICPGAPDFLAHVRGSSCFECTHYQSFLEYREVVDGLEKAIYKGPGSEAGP
# [7] = molecular target: Guanidinoacetate N-methyltransferase (Homo sapiens) (UniProt Q14353); assay: as above; conditions: MTase-Glo luminescence, SAH detection, recombinant enzyme; activity change, negative = inhibition: at 57.3 µM (top of the series)
# [8] = molecular target: Nicotinamide N-methyltransferase (Homo sapiens) (UniProt P40261); assay: as above; conditions: MTase-Glo luminescence, SAH detection, recombinant enzyme; measured here: NNMT max response; stronger effect = lower value
# Sequence of Nicotinamide N-methyltransferase (Homo sapiens) (P40261 whole entry, looked up): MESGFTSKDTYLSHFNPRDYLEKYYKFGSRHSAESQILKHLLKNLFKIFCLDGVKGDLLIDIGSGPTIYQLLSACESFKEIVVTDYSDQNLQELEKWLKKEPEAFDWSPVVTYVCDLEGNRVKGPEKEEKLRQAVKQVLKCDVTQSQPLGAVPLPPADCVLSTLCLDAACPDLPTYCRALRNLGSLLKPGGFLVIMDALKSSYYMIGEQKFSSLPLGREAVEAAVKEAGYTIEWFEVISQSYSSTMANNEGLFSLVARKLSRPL
# [9] = molecular target: Phenylethanolamine N-methyltransferase (Homo sapiens) (UniProt P11086); assay: as above; conditions: MTase-Glo luminescence, SAH detection, recombinant enzyme; measured here: PNMT max response; stronger effect = lower value
# Sequence of Phenylethanolamine N-methyltransferase (Homo sapiens) (P11086 whole entry, looked up): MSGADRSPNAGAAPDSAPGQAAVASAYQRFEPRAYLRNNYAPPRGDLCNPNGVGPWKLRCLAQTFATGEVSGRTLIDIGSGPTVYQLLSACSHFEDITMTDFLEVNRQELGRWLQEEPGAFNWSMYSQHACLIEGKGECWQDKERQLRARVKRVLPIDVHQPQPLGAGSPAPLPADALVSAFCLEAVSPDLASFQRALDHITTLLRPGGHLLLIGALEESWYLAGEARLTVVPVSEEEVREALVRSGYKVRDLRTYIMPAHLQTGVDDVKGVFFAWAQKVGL
# [10] = molecular target: Metallo-beta-lactamase type 2 (Klebsiella pneumoniae) (UniProt C7C422); assay: qHTS to identify inhibitors of the New Delhi Metallo-beta-lactamase (NDM): assay validation screen against the NCATS LOPAC Collection (AID 1794843);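 also: nitrocefin turnover by NDM-1 measured as 485 nm absorbance at plateau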
# Sequence of Metallo-beta-lactamase type 2 (Klebsiella pneumoniae) (C7C422 whole entry, looked up): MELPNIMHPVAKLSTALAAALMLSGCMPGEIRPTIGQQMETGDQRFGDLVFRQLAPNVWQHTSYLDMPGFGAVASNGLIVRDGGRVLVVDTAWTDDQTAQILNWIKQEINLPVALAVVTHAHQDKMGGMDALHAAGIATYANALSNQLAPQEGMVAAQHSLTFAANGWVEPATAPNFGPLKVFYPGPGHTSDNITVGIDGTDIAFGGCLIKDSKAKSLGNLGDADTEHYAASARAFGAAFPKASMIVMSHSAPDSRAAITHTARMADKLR
# In short: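 Nitrocefin hydrolysis (50 uM substrate stock) by NDM-1, 2 nM final, was followed by 485 nm absorbance after compound preincubation; buffer was 50 mM HEPES pH 7.0, 1 uM ZnSO4, 0.01% Tween20.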
# [11] = NCATS anti-infectives library activity on HEK293 viability as a counter-qHTS vs the C. elegans viability qHTS (AID 1745854)
# In short: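 HEK293 cells, 1500 per well, exposed 24 hr at 37C in 5% CO2 to compounds in a 1:5 titration, up to 41.7 uM final. Viability read as CellTiter-Glo luminescence after 10 min at room temperature.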
# [12] = molecular target: Rap guanine nucleotide exchange factor 3 (Homo sapiens) (UniProt O95398); assay: Confirmatory qHTS for antagonist of cAMP-regulated guanine nucleotide exchange factor 3 (EPAC1) (AID 1645880); also: nearly all actives have a fitted effect of over 55% in size
# Sequence of Rap guanine nucleotide exchange factor 3 (Homo sapiens) (O95398 whole entry, looked up): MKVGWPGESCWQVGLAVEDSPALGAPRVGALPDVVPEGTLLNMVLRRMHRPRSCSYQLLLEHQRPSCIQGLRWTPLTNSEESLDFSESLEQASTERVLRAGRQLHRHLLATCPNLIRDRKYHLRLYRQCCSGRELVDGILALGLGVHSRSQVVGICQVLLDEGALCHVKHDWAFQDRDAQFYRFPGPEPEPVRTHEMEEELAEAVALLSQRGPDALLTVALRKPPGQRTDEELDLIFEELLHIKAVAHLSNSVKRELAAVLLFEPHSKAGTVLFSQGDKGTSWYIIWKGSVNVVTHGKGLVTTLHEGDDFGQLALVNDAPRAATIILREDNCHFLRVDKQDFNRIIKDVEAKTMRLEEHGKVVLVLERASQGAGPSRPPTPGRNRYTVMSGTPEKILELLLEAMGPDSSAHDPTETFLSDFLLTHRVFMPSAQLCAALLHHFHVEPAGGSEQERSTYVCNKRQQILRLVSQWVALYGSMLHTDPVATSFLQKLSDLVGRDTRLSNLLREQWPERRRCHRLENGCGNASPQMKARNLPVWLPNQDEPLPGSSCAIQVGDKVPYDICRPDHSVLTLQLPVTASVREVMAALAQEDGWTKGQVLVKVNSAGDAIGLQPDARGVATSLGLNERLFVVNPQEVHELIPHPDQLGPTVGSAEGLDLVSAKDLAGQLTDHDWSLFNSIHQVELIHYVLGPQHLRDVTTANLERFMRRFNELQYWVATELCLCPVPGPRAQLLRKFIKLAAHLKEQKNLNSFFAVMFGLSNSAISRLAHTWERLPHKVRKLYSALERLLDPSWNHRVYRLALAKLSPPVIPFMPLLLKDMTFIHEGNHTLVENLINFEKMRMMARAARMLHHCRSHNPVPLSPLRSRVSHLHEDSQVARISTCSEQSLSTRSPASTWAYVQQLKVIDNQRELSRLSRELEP
# In short: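 Nucleotide exchange uses 100 nM EPAC1, 250 nM RAP1B-BODIPY-GDP and 50 uM GDP, with compounds in a concentration-titration series. After 5 min at room temperature, fluorescence (480 nm ex/540 nm em) is read every 5 min for 30 min. Data are normalized to control ATA and DMSO.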
# [13] = molecular target: Rap guanine nucleotide exchange factor 3 (Homo sapiens) (UniProt O95398); assay: Confirmatory qHTS for agonist of cAMP-regulated guanine nucleotide exchange factor 3 (EPAC1) (AID 1645881);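 also: EPAC1 catalysed release of BODIPY-GDP from Rap1B seen as fluorescence loss; nearly all actives have a fitted effect of over 75% in size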
# [14] = molecular target: Rap guanine nucleotide exchange factor 4 (Homo sapiens) (UniProt Q8WZA2); assay: Confirmatory qHTS for agonist of cAMP-regulated guanine nucleotide exchange factor 4 (EPAC2) (AID 1645884);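 also: nucleotide exchange releases bodipy-GDP from Rap1 and this lowers its fluorescence; nearly all actives have a fitted effect of over 65% in size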
# Sequence of Rap guanine nucleotide exchange factor 4 (Homo sapiens) (Q8WZA2 whole entry, looked up): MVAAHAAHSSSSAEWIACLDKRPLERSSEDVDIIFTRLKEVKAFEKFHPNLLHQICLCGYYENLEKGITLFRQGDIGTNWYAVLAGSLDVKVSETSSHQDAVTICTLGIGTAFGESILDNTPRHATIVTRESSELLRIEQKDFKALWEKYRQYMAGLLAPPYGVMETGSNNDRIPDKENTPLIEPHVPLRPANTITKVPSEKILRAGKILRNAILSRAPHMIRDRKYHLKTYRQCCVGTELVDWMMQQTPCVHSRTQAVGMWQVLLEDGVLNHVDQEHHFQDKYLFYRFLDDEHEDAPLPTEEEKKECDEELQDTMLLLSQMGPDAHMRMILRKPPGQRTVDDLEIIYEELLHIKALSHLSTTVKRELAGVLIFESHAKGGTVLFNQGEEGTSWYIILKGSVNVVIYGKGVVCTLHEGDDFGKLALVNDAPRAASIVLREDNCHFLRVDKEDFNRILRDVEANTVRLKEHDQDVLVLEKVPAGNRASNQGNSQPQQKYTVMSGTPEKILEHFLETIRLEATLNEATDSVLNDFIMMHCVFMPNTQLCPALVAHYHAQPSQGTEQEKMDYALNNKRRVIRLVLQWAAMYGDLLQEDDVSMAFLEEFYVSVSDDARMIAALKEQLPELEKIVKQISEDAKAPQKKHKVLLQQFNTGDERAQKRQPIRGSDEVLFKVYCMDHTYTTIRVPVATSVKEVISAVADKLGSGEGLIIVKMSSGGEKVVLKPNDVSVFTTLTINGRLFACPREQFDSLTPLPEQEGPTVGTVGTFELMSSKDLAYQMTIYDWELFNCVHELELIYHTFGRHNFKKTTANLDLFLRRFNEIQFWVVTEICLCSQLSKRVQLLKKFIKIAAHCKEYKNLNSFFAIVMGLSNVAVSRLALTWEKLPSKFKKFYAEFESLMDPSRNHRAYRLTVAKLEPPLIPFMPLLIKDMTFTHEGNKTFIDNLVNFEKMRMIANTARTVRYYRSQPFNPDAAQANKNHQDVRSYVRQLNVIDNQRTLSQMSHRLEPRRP
# [15] = molecular target: Rap guanine nucleotide exchange factor 4 (Homo sapiens) (UniProt Q8WZA2); assay: Confirmatory qHTS for antagonist of cAMP-regulated guanine nucleotide exchange factor 4 (EPAC2) (AID 1645885); also: nearly all actives have a fitted effect of over 25% in size
# [16] = Viability counterscreen for antagonist of constitutive androstane receptor (CAR) against the NCATS DSHEA and TCM libraries (AID 1794837);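 also: compound exposure lasted 24 h before viability reading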
# In short: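 HepG2-CYP2B6-hCAR cells (2,500/well) were allowed to attach for 5 h, then exposed to compounds with 48 uM CITCO for 24 h at 37C. Viability was read by CellTiter-Fluor fluorescence after 1 h.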
# [17] = Viability counterscreen for agonist of constitutive androstane receptor (CAR) against the NCATS DSHEA and TCM libraries (AID 1794838)
# In short: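 HepG2-CYP2B6-hCAR cells (2,500/well) attached 5 h, then got compounds plus 0.75 uM PK11195 final. After 24 h at 37C, viability read by CellTiter-Fluor fluorescence (Ex/Em 405/540 nm).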
# [18] = molecular target: Nuclear receptor subfamily 1 group I member 3 (Homo sapiens) (UniProt Q14994); assay: Primary qHTS for agonist of constitutive androstane receptor (CAR) against the NCATS DSHEA and TCM libraries (AID 1794839);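 also: HepG2 cells expressing human CAR with a CYP2B6 reporter plus PK11195 antagonist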
# Sequence of Nuclear receptor subfamily 1 group I member 3 (Homo sapiens) (Q14994 whole entry, looked up): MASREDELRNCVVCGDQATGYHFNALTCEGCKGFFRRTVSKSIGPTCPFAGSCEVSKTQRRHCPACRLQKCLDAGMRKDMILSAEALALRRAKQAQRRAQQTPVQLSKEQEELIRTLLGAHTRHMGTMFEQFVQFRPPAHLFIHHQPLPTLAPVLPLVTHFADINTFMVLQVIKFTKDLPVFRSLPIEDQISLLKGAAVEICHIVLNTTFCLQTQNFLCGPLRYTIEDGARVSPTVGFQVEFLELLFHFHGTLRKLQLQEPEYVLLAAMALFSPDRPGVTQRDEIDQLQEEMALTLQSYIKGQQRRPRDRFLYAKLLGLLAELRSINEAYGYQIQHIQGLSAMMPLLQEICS
# In short: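 HepG2-CYP2B6-hCAR cells (2,500/well) were attached for 5 h, then treated for 24 h at 37 °C with compounds plus 0.75 µM PK11195. Luciferase luminescence (ONE-Glo) was read, with CellTiter-Fluor viability (Ex/Em 405/540 nm).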
# [19] = HepG2 viability counterscreen (readout 2: ATP content) against the NCATS DSHEA and TCM libraries (AID 1794840);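 also: HepG2 cells exposed to substances for about 24 h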
# In short: (§1)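 HepG2 cells (1,000 cells/well) attached ~4 h, then treated ~24 h at 37C with substances. Protease activity read by GF-AFC (25 uM final, 30 min, Ex/Em 380/510 nm); ATP content then by CellTiter-Glo luminescence.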
# [20] = HepG2 viability counterscreen (readout 1: protease activity) against the NCATS DSHEA and TCM libraries (AID 1794841);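 also: cells exposed to compounds for about 24 h before the protease read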
# In short: as §1
structure (smiles),measurement,setting,value
CC(C)(C)C(=O)OCOP(=O)(COCCn1cnc2c(N)ncnc21)OCOC(=O)C(C)(C)C,Potency,[1],7.5 µM (active) and 7.42 µM (active)
same,Potency,[2],6.68 µM (active) and 7.42 µM (active)
same,outcome,[3],inactive
same,Potency,[4],inactive
Cc1onc(-c2ccccc2Cl)c1C(=O)N[C@@H]1C(=O)N2[C@@H]1SC(C)(C)[C@@H]2C(=O)O,Potency,[1],inactive
same,Potency,[2],inactive
same,Potency,[5],inactive
same,Potency,[4],inactive
CO[C@@H]1[C@@H](OC(N)=O)[C@@H](O)[C@H](Oc2ccc3c(O)c(NC(=O)c4ccc(O)c(CC=C(C)C)c4)c(=O)oc3c2C)OC1(C)C,Potency,[1],inactive
same,Potency,[2],inactive
same,Potency,[5],inactive
same,Potency,[4],inactive
COc1cc2c(Nc3ccc(Br)cc3F)ncnc2cc1OCC1CCN(C)CC1,Potency,[1],inactive and 3.65 µM (active) and 13.2 µM (active)
same,Potency,[2],5.15 µM (active) and 16.6 µM (active)
same,activity,[6],-17.2%
same,"activity change, negative = inhibition",[7],-2.94%
same,activity,[8],-14.2%
same,activity,[9],-14.3%
same,Potency,[5],inactive
same,Potency,[4],inactive
CNS(=O)(=O)CCc1ccc2[nH]cc(C3CCN(C)CC3)c2c1,Potency,[1],inactive
same,Potency,[2],inactive
same,activity,[6],-4.91%
same,"activity change, negative = inhibition",[7],2.91%
same,activity,[8],-12.2%
same,activity,[9],-2.32%
same,outcome,[10],inactive
same,Potency,[5],inactive
same,Potency,[4],inactive
NC(=O)c1ccc2[nH]ccc2c1,Potency,[1],inactive
same,Potency,[2],inactive
same,outcome,[10],inactive
same,Potency,[5],inactive
same,Potency,[4],inactive
CC(C)(C#N)c1cc(Cn2cncn2)cc(C(C)(C)C#N)c1,Potency,[1],inactive
same,Potency,[2],inactive
same,Potency,[5],inactive
same,Potency,[4],inactive
COc1cc(NS(=O)(=O)c2ccc(N)cc2)nc(OC)n1,Potency,[1],inactive
same,Potency,[2],inactive
same,Potency,[5],inactive
same,Potency,[4],inactive
COc1cc2ncnc(Nc3cccc(Cl)c3)c2cc1OC,Potency,[1],11.5 µM (active)
same,Potency,[2],12.9 µM (active)
same,activity,[6],-45.8%
same,Potency,[7],30.4 µM (active)
same,activity,[8],-29.1%
same,activity,[9],-45.8%
same,outcome,[10],inactive
same,Potency,[4],inactive
O=C(O)C1CCCN(CCC=C(c2ccccc2)c2ccccc2)C1 (configuration not stated),Potency,[1],inactive
same,Potency,[2],inactive
same,outcome,[10],inactive
same,Potency,[5],inactive
same,Potency,[4],inactive
CNNCc1ccc(C(=O)NC(C)C)cc1,Potency,[1],inactive
same,Potency,[2],inactive
same,Potency,[5],inactive
same,Potency,[4],inactive
CC(=O)CC(c1ccccc1)c1c(O)c2ccccc2oc1=O (configuration not stated),Potency,[1],inactive
same,Potency,[2],inactive
same,Potency,[5],inactive
same,Potency,[4],inactive
CC(N)C12CC3CC(CC(C3)C1)C2 (configuration not stated),Potency,[1],inactive
same,Potency,[2],inactive
same,Potency,[11],inactive
same,Potency,[5],6.4 µM (active) and inactive
same,Potency,[4],inactive
CCN(CC)CCn1c(=O)c(Cc2ccc(OC)cc2)nc2ccccc21,Potency,[1],inactive
same,Potency,[2],inactive
same,outcome,[10],inactive
same,Potency,[5],inactive
same,Potency,[4],inactive
CCOC(=O)[C@H](CCc1ccccc1)N[C@H]1CCc2ccccc2N(CC(=O)O)C1=O,Potency,[1],inactive
same,Potency,[2],inactive
same,Potency,[5],inactive
same,Potency,[4],inactive
OCc1ccc(-c2nn(Cc3ccccc3)c3ccccc23)o1,Potency,[1],3.72 µM (active)
same,Potency,[2],4.17 µM (active)
same,outcome,[10],inactive
same,Potency,[4],inactive
NC(=O)c1cccc(N)c1,Potency,[1],inactive
same,Potency,[2],inactive
same,Potency,[11],inactive
same,outcome,[10],inactive
same,Potency,[5],inactive
same,Potency,[4],inactive
CC1(C)[C@H](C(=O)O)N2C(=O)C[C@H]2S1(=O)=O,Potency,[1],inactive
same,Potency,[2],inactive
same,Potency,[5],inactive
same,Potency,[4],inactive
Cc1cccc(Nc2ccncc2S(=O)(=O)NC(=O)NC(C)C)c1,Potency,[1],inactive
same,Potency,[2],inactive
same,Potency,[5],inactive
same,Potency,[4],inactive
CCn1cc(C(=O)O)c(=O)c2cc(F)c(N3CCNCC3)cc21,Potency,[1],inactive
same,Potency,[2],inactive
same,Potency,[5],inactive
CN(C)CCc1c[nH]c2ccc(C[C@H]3COC(=O)N3)cc12,Potency,[1],inactive
same,Potency,[2],inactive
same,outcome,[12],inactive
same,outcome,[13],inactive
same,outcome,[14],inactive
same,outcome,[15],inactive
same,Potency,[4],inactive
O[C@@H](CNC[C@H](O)[C@H]1CCc2cc(F)ccc2O1)[C@@H]1CCc2cc(F)ccc2O1,Potency,[1],11.9 µM (active)
same,Potency,[2],11.9 µM (active)
same,Potency,[5],inactive
same,Potency,[4],inactive
CCCCc1oc2ccc(NS(C)(=O)=O)cc2c1C(=O)c1ccc(OCCCN(CCCC)CCCC)cc1,Potency,[1],2.99 µM (active) and 11.5 µM (active) and 5.9 µM (active)
same,Potency,[2],2.99 µM (active) and 9.16 µM (active) and 6.61 µM (active)
same,Potency,[5],inactive
same,Potency,[4],inactive
NNC(=O)c1ccncc1,Potency,[1],inactive
same,Potency,[2],inactive
same,outcome,[16],inactive
same,outcome,[17],inactive
same,outcome,[18],inactive
same,outcome,[19],inactive
same,outcome,[20],inactive
same,Potency,[5],inactive
same,Potency,[4],inactive
O=P(O)(O)C(O)(Cc1cccnc1)P(=O)(O)O,Potency,[1],inactive
same,Potency,[2],inactive
same,Potency,[11],inactive
same,Potency,[5],inactive
same,Potency,[4],inactive
